We go through 40 molecules from PubChem BioAssay (NCATS).

Unmarked numbers belong to inactive results. The source made the active and inactive calls. Calls follow the shape of the dose curve; as a rule, active = well fitted curve in the direction sought with a large enough effect; inconclusive = small, poorly fitted or top-dose-only effect, or another doubt; inactive = no such curve, though single readings can be large or run the other way.

The assay in a line: Validation qHTS assay for inhibitors of Activation Induced Cytidine Deaminase (AID): UDG Counterscreen signal (AID 1347427). Also: 0% is about no effect. The conditions noted are these: biochemical UDG counterscreen, fluorescence signal; series mostly up to 115 µM; activity, negative = inhibition: at the top concentration. The source says: Assay Provider (PI) Patricia Gearhart Ph.D.
National Institute on Aging
National Institute of Health (NIH), Bethesda, MD
Assay Provider (PI) Rahul Kohli Ph.D.
Perelman School of Medicine
University of Pennsylvania, Philadelphia, PA
Activation-Induced Deaminase (AID) is a cytosine deaminase which converts cytosine into uracil within stretches of ssDNA. The presence of uracil in DNA initiates a cascade of mutagenic DNA repair to introduce point mutations and DNA double strand breaks. Specific targeting of AID to the immunoglobulin heavy chain loci (Igh) promotes mutagenesis in the antibody variable region for somatic hypermutation (SHM) or switch regions leading to class switch recombination (CSR). However, AID also plays a role in accumulating unnecessary mutations across the genome. Mis-targeting of AID results in the initiation of tumor development and leads to greater drug resistance among cancer cells when continually expressed. To identify an AID inhibitor, a small molecule library will be screened in collaboration with NCATS core facility at NIH. To confirm biological function, inhibitors will be examined in an in vitro murine B-cell activation assay and subsequent secondary validation screens. Top molecules will be further screened to identify inhibitory efficacy against a wild type primary splenocytes assay. Using these approaches, we hope to identify a small molecule with great efficacy and low toxicity for use as a molecular probe to further characterize AID's intricacies, or even as a therapeutic.
A FRET based analysis of cytosine deamination, was developed to identify potential inhibitors of AID catalytic activity. This screen has two signal output, Read 1 evaluates the AID inhibition response. The second readout (Read 2) evaluates UDG response and is uses as a counterscreen to exclude false positive inhibitors. Inhibition in AID and inactivity in the UDG signal is the desired outcome for this assay.
SEQUENCE No. (e.g., 1, 2, 3, etc.); […] (e.g., Cells, Incubation, Reagent, etc.); VALUE; DESCRIPTION
1a; Reagent; 3 uL; [4/3x] 1 uM AID/2.67 U/mL UDG
1b; Reagent; 3 uL; 2 U/mL UDG
1c; Reagent; 3 uL; 1 uM AID
2a; Compound; 46 nL; Follow-up plates (0.64 uM - 10 mM)
2b; Control; 46 nL; ATA ([…] - 10 mM)
3; Time; 10 min; incubation at room temperature
5; Time; 4 hr; incubation at room temperature
6; Reagent; 4 uL; [2x] 250 mM NaOH
7; Time; 15 sec; centrifuge at 1000 rpm
8; Time; 30 min; incubation at room temperature
9a; Detection; fluorescence (Read 1: AID); EnVision (PerkinElmer) plate reader, 540 excitation and 590 emission filters
9b; Detection; fluorescence (Read 2: UDG); EnVision (PerkinElmer) plate reader, 560 excitation and 665 emission filters
NOTES (numbers refer to sequence above)
1a; Reagents were dispensed in a medium-binding black solid-bottom Greiner plates (789176F) using a BioRptr liquid dispenser. Dispense 3 uL of [4/3x] 1 uM AID (provided by Kohli lab) and [4/3x] 2 U/mL UDG (NEB M0280L) into columns 1, 2, 5 to 48.
1b; Dispense 3 uL of [4/3x] 2 U/mL UDG into column 3.
1c; Dispense 3 uL of [4/3x] 1 uM AID into column 4.
2b; 10 mM Aurintricarboxylic Acid (Sigma A1895) (ATA, 8-point, n = 2, 1:2.5 dilution in column 2) double pin-transferred (Dip Factor = 2) using the Kalypsys (Wako USA) pintool equipped with a 1536 pinhead for a [final] range of 186 nM - 114 uM.
3; Room temperature incubation.
4; Dispense 1 uL of substrate mixture from the Kohli lab [4x] […] DJC20 and [4x] 250 nM DJC23 into columns 1 to 48 .
5; Room temperature incubation.
6; Dispense 4 uL of substrate mixture [2x] 250 mM NaOH into columns 1 to 48.
7; Centrifugation step to remove bubbles.
8; Room temperature incubation
9a; Fluorescence signal (column label AID) was read using the EnVision plate reader. Excitation filter = 540(8) nm, barcode = 311; Emission filter = 590(20) nm, barcode = 217; Mirror = D555, barcode = 405.
9b; Fluorescence signal (column label UDG) was read using the EnVision plate reader. […]
`NC(N)=NCCC[C@H](N)C(=O)O`: the “activity, negative = inhibition” value was 3.83%.
With `CC(C)(C)c1onc(OCP(=O)(O)O)c1CC(N)C(=O)O` (stereo not given), the Potency entry is “inactive”.
As to `C[C@]12CC[C@@H]3c4ccc(O)cc4CC[C@H]3[C@@H]1CCC2=O`, the “activity, negative = inhibition” value is 9.54%.
Turning to `CSc1ccc2c(c1)C(N1CCN(C)CC1)Cc1ccccc1S2` (stereo not given), the “activity, negative = inhibition” value was -3.08%.
For `CCN(CC)C(C)CN1c2ccccc2Sc2ccccc21` (stereo not given), the “activity, negative = inhibition” value was -12%.
Turning to `CN(C)CC[C@@H](c1ccc(Cl)cc1)c1ccccn1`, the “activity, negative = inhibition” value is 11.9%.
`CC1=C(CC(=O)O)c2cc(F)ccc2/C1=C\c1ccc(S(C)(=O)=O)cc1`: the “activity, negative = inhibition” value was 3.92%.
On to `CN(C)CCOC(C)(c1ccccc1)c1ccccn1` (stereo not given), for which the “activity, negative = inhibition” value is 6.16%.
The same measure, in the same setting: with `CC(C)C(=O)c1c(C(C)C)nn2ccccc12` the figure was 4.87%; with `CCN(CC)CCCC(C)Nc1c2ccc(Cl)cc2nc2ccc(OC)cc12` (stereo not given), -3.8%.
Take `CCCn1cnc2c1c(=O)n(CCCCC(C)=O)c(=O)n2C`: the “activity, negative = inhibition” value is 12.5%.
With `N=c1c[n+](N2CCOCC2)[n-]o1`, the “activity, negative = inhibition” value is -1.26%.
As for `CCN(CC)CCOC(=O)C1(C2CCCCC2)CCCCC1`, the “activity, negative = inhibition” value was 5.72%.
Same read-out and setting: with `NC1CCN(c2cccc(Cl)n2)CC1` the figure was 15%; with `COC(=O)C1=C(C)NC(C)=C(C(=O)OC)C1c1ccccc1[N+](=O)[O-]`, 14.4%; with `CC(=O)OCC(=O)[C@@]1(O)CC[C@H]2[C@@H]3CCC4=CC(=O)CC[C@]4(C)[C@H]3C(=O)C[C@@]21C`, 4.64%.
As to `CN(C)CCC=C1c2ccccc2CCc2ccccc21`, the “activity, negative = inhibition” value was 4.69%.
On the same count and under the same terms, the value for `CC1=C(/C=C/C(C)=C/C=C/C(C)=C/C(=O)O)C(C)(C)CCC1` was 11%.
Turning to `CNCCCC1c2ccccc2C=Cc2ccccc21`, the “activity, negative = inhibition” value was 12.2%.
Same read-out and setting: the value for `O=C1N=C(O)CN1/N=C/c1ccc(-c2ccc([N+](=O)[O-])cc2)o1` was 11%; that for `Nc1cc(=O)[nH]c(N)n1` was 13%; that for `C[C@](N)(Cc1ccc(O)cc1)C(=O)O` was 5.85%.
Regarding `CC(CN(C)C)CN1c2ccccc2CCc2ccccc21` (stereo not given), the “activity, negative = inhibition” value is 9.17%.
With `C=Cc1c(C)c2cc3[nH]c(cc4nc(cc5nc(cc1[nH]2)C(C)=C5CCC(=O)O)C(CCC(=O)O)=C4C)c(C)c3C=C`, the “activity, negative = inhibition” value was 119%.
For the molecule `CC(C)(C)[C@]1(O)CCN2C[C@H]3c4ccccc4CCc4cccc(c43)[C@@H]2C1`, the Potency result is “inactive”.
For the molecule `CCCCCCCCCCCCCCCC(=O)NCCO`, the “activity, negative = inhibition” value is 9.47%.
For the molecule `CC[C@H]1CN2CCc3cc(OC)c(OC)cc3[C@@H]2C[C@@H]1C[C@H]1NCCc2cc(OC)c(OC)cc21`, the “activity, negative = inhibition” value was 1.62%.
On to `OCCN1CCN(CCCN2c3ccccc3Sc3ccc(Cl)cc32)CC1`, for which the “activity, negative = inhibition” value was 0.479%.
For `COCCOC(=O)C1=C(C)NC(C)=C(C(=O)OC/C=C/c2ccccc2)C1c1cccc([N+](=O)[O-])c1` (stereo not given), the “activity, negative = inhibition” value was 1.96%.
`CC(C)NC[C@H](O)c1ccc(O)c(O)c1`: the Potency result was “inactive”.
Regarding `CC(C(O)c1ccc(O)cc1)N1CCC(Cc2ccccc2)CC1` (stereo not given), the “activity, negative = inhibition” value is 6.95%.
In the case of `COc1ccc(Cl)cc1C(=O)NCCc1ccc(S(=O)(=O)NC(=O)NC2CCCCC2)cc1`, the “activity, negative = inhibition” value is 11.3%.
For the molecule `C#CCN(C)Cc1ccccc1`, the “activity, negative = inhibition” value was 2.43%.
In the case of `OCc1cc(C(O)CNCCCCCCOCCCCc2ccccc2)ccc1O` (stereo not given), the “activity, negative = inhibition” value was -1.04%.
For the molecule `CC(CN1c2ccccc2Sc2ccccc21)N(C)C` (stereo not given), the “activity, negative = inhibition” value is -1.92%.
With `CCN(CC)CCNC(=O)c1cc(Cl)c(N)cc1OC`, the “activity, negative = inhibition” value is 11%.
Turning to `C[C@]12C[C@H](O)[C@H]3[C@@H](CCC4=CC(=O)CC[C@@]43C)[C@@H]1CC[C@@H]2C(=O)CO`, the “activity, negative = inhibition” value was 7.55%.
Consider `NC(=O)c1ncn([C@@H]2O[C@H](CO)[C@@H](O)[C@H]2O)n1`, for which the “activity, negative = inhibition” value was 10.6%.
In the case of `CNC(=O)Oc1ccc2c(c1)[C@]1(C)CCN(C)[C@@H]1N2C`, the “activity, negative = inhibition” value was 5.51%.
Same read-out and setting: with `CSc1ccc2c(c1)N(CCC1CCCCN1C)c1ccccc1S2` (stereo not given) the figure was -0.445%.
